This excerpt belongs to a sample that is enriched for hits.
GIRK2 activ: GIRK2 channel activation | HEK293-GIRK2 thallium flux, Thallos fluorescence, MPD | P48051 | calls only for hits at 25 µM | 63,000 compounds, 0.05% hits; call rule not given here
* marks the source's active call; other numbers are inactive results; i = inactive; + = active, no number.

SMILES	GIRK2 activ
CCC(C(=O)NC1CCN(CCOC)CC1)c1ccccc1 (configuration not stated)	i
Cc1nc(-c2ccc(F)cc2)sc1-c1cc(C(=O)N(C)Cc2ccccc2)n[nH]1	i
Cc1cc(C)n(-c2ncc(NC(=O)C3CCCO3)cn2)n1 (configuration not stated)	i
Cc1ccc(CNC(=O)c2ccc3nnc(SCC(=O)Nc4ccc(C)c(C)c4)n3c2)cc1	i
Cc1cc(C)n2nc(C(=O)NCc3sc4nc(-c5ccc(F)cc5)cn4c3C)nc2n1	i
CCOC(=O)N1CCC(NC(=O)Cn2ccc3ccccc32)CC1	i
CC1C(=O)N2CCCc3cc(NC(=O)C(=O)NCC4(O)CCOc5ccccc54)cc1c32 (configuration not stated)	i
CCCCCn1c(=O)c2ccccc2n(Cc2nc(-c3ccccc3OC)no2)c1=O	i
COCCCNC(=O)CSc1nc(-c2cccc(F)c2)[nH]c1-c1ccccc1	+
CSc1ccccc1NC(=O)C(=O)NCC1(c2ccccc2)CCOCC1	+
COCCCNC(=O)CSc1nc(-c2ccc(F)cc2)[nH]c1-c1ccc(F)cc1	+
COc1cccc(C(CNS(=O)(=O)Cc2cc(F)cc(F)c2)N2CCOCC2)c1 (configuration not stated)	i
COc1cccc(-c2nc(C#N)c(N3CCN(C(=O)c4cccs4)CC3)o2)c1	i
COc1cccc(NC(=O)NCCNc2cc(Nc3cc(C)ccn3)ncn2)c1	i
O=C(Cn1ccc2ccccc21)N1CCN(C/C=C/c2ccccc2)CC1	i
COCCCNC(=O)CSc1nc(-c2ccccc2)[nH]c1-c1ccc(OC)cc1	i
O=C(Cn1cccc(S(=O)(=O)N2CCCCC2)c1=O)Nc1ccc(Cl)cc1	i
COc1ccc(CN2CCc3nc(SCc4cc(C)ccc4C)[nH]c(=O)c3C2)cc1	i
COc1ccccc1-n1nnc(C(=O)NCc2nc3ccccc3n2C)c1-c1ccccn1	i
O=C(CSc1nc(-c2ccccc2)[nH]c1-c1ccc(F)cc1)NCC1CCCO1 (configuration not stated)	+
Cc1cc(C(=O)N2CCC(Oc3ccc(C(F)(F)F)cn3)CC2)c(C)o1	i
COc1ccc(NC(=O)CN(C)c2nc3c(C)ccc(C)c3s2)c(OC)c1	i
O=C(NCC(c1cccs1)N1CCOCC1)C(=O)Nc1ccccc1F (configuration not stated)	+
O=C(NCCc1ccccc1)N1CCC(Oc2ccc(C(F)(F)F)cn2)CC1	i
Cc1ccc(C(=O)N2CCN(Cc3nnnn3-c3ccc(F)cc3)CC2)cc1C	i
SMILES	GIRK2 activ
COc1ccc(C(=O)NCc2nc(C)no2)cc1OC	i
Cc1ccnc(NS(=O)(=O)c2cc(C)c(C)cc2C)c1	i
O=C(CSc1ccc(F)cc1)NCc1cnn2ccccc12	i
Cc1cc(C)cc(-n2cc(C(=O)N3CCC(NC(=O)c4ccc(C#N)cc4)CC3)nn2)c1	i
COc1ccc(Cl)cc1C(=O)N1CCN(Cc2nc(C)cs2)CC1	i
CSc1cccc(NC(=O)C(=O)NCC2(c3ccccc3)CCOCC2)c1	i
O=C(Cn1cccc(S(=O)(=O)N2CCCCCC2)c1=O)NCc1ccccc1	i
COc1ccc(C)cc1NCCn1c(C)c(C)n2c3c(=O)[nH]c(=O)n(C)c3nc12	i
CCn1c(=O)c2c(nc3n(-c4ccc(OC)cc4OC)c(-c4ccccc4)cn23)n(C)c1=O	i
COc1ccccc1-n1nnc(C(=O)Nc2nc(C)cs2)c1-c1ccccn1	+
Nc1nc(-c2ccc(F)cc2)c(-c2ccc3ncccc3n2)s1	i
O=C(Cn1ccc2ccccc21)NC1CCN(Cc2ccccc2)CC1	+
Cc1c(C)n2c3c(=O)n(CCCO)c(=O)n(C)c3nc2n1-c1ccc(Oc2ccccc2)cc1	i
COc1cccc(CNC(=O)c2snc(-c3ccccn3)c2NC(=O)C2CC2)c1	i
COc1ccccc1OCC(=O)N1CCC(Oc2nc3c(C)cccc3s2)CC1	i
Cc1cc2oc(=O)cc(CCl)c2cc1Cl	i
CCCn1c(=O)c2c(nc3n(-c4cc(OC)ccc4OC)c(-c4ccccc4)cn23)n(C)c1=O	i
Cc1cc(=O)n2c(-c3cccc(NC(=O)C(C)Oc4cccc(F)c4)c3)csc2n1 (configuration not stated)	i
CC(=O)Nc1cccc(NS(=O)(=O)c2ccc(N3C(=O)CCS3(=O)=O)cc2C)c1	i
COc1ccc(N2CCCn3c2nc2c3c(=O)n(C/C=C/c3ccccc3)c(=O)n2C)cc1	i
O=C(c1ccc([N+](=O)[O-])o1)N1CCN(c2ncnc3c2nnn3-c2ccc(F)cc2)CC1	i
O=C(NCCN1CCN(c2ccc(Cl)cc2)CC1)C(=O)Nc1cc(F)ccc1F	i
O=C(NCC1CCN(Cc2ccsc2)CC1)Nc1ccc2c(c1)OCO2	i
COc1ccc(OC)c(CNC(=O)c2c(O)c3cccnc3[nH]c2=O)c1	i
COc1ccc(-c2nnc(CC(=O)Nc3cc(Cl)c(OC)cc3OC)o2)cc1	i
Cc1cc(C)n(-c2ncc(NC(=O)Nc3ccc(Cl)c(C(F)(F)F)c3)cn2)n1	i
Cc1ccc(CNC(=O)Cn2cnc3c(sc4cccc(F)c43)c2=O)cc1	i
CC1C(=O)N2CCCc3cc(NC(=O)C(=O)NCC(O)(c4ccccc4)C4CC4)cc1c32 (configuration not stated)	+
